# Source: PubChem
# Most compounds without a hit are left out; they make up all but 4.7% or so of the library.
# D1 agonist: Allosteric Agonists of the Human D1 Dopamine Receptor: qHTS; D(1A) dopamine receptor (Homo sapiens), P21728; HEK293 T-REx D1 cells, calcium flux, agonist mode; activation, % at 2 µM; 360,000 compounds, 1% hits; further: 0% is about no effect
#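 Agonism was scored from calcium flux recorded over 180 s (1 read/s) after pintool compound addition, following a 10-cycle baseline. Cells were inducible force-coupled HEK293 TREx D1, plated overnight at 30 C and loaded with no-wash calcium dye.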
# TRHR PAM: qHTS for Small Molecule Agonists and Allosteric Enhancers of Human TRH Receptor: Primary Screen for Enhancers | enhancement, % at 2 µM | TRHR cells, fluo-8 calcium fluorescence, EC20 TRH enhancement | 360,000 compounds, 0.66% hits; in the data active means enhancement above about 30%; further: 0% is about no effect
# Target sequence (P34981 whole entry, looked up): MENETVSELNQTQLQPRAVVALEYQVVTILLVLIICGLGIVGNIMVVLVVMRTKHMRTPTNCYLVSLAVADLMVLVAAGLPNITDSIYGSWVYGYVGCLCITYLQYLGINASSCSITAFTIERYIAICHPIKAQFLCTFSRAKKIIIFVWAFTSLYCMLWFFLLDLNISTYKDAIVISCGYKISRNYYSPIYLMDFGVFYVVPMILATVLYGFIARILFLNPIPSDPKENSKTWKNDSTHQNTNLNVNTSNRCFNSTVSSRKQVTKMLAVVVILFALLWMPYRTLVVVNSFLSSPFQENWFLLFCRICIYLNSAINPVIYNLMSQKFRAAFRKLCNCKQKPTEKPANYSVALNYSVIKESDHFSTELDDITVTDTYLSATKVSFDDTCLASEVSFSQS
#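 TRHR-expressing cells loaded with fluo-8 calcium dye were read kinetically (ex 480/em 530) during compound addition, then stimulated with an EC20 of TRH (10 nM final). Enhancement of the Gq-mediated intracellular calcium response was scored.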
# TRHR agonist: qHTS for Small Molecule Agonists and Allosteric Enhancers of Human TRH Receptor: Primary Screen for Agonists; Thyrotropin-releasing hormone receptor (Homo sapiens), P34981; 360,000 compounds, 0.18% hits; TRHR cells, calcium flux fluo-8, FDSS agonist mode; activation, % at 2 µM; further: 0% is about no effect
#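 TRHR-expressing cells loaded with fluo-8 calcium dye; 23 nL library compound pin-transferred, kinetic FDSS fluorescence (Ex 480/Em 530) recorded about 180 s for agonist-induced calcium release, before a 10 nM TRH EC20 addition for potentiator mode.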
# D1 PAM: Potentiators of Human D1 Dopamine Receptor: qHTS; D(1A) dopamine receptor (Homo sapiens), P21728; HEK293 TREx D1 cells, calcium flux, dopamine EC20 potentiation; potentiation, % at 10 µM; 360,000 compounds, 0.036% hits; AID 504651, 2011; in the data active means potentiation above about 30%; further: 0% is about no effect
# D1 antagonist: Antagonist of Human D 1 Dopamine Receptor: qHTS. activity change, negative = inhibition, % at 10 µM. 360,000 compounds, 3.2% hits. AID 504652, 2011. D(1A) dopamine receptor (Homo sapiens), P21728. HEK293 TREx D1 cells, calcium flux, dopamine EC80; stronger effect = lower value; in the data active means activity change below about -30%; further: on the % scale 0 is the no-effect control and ±100 the full control effect
#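 Inducible Hek293 Trex D1 cells (tetracycline, overnight, 30 C). Calcium dye 30–90 min RT. Antagonist mode: EC80 dopamine added after 180 s compound read.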
# The depositor's hits bear a star; . = not tested or not shown. Unless noted, no stated cut-off is given here; in the data, active means activation above about 30%; inactive means the rest.
SMILES,D1 agonist,TRHR PAM,TRHR agonist,D1 PAM,D1 antagonist
OC(COc1cccc2ccccc12)CN1CCCC1 (stereo not given),0,11,0,-13,-6
CCCCn1c(=O)nc2n(-c3ccc(F)cc3)c3ccccc3cc-2c1=O,-1,-4,0,1,-9
Cc1ccc(N=Nc2[nH]c3ccccc3c2O)cc1,52*,-5,13,2,-5
Cc1cccc(N(C)S(=O)(=O)c2ccc(-c3cnc(C4CC4)o3)cc2)c1,9,0,1,-10,-38*
Fc1ccc(N2CCN(C3=Nc4cccc5cccc3c45)CC2)cc1,3,4,1,-8,-44*
COc1cc(NC(=O)CN2C(=O)CN(C)C(=O)c3ccccc32)cc(OC)c1OC,1,5,0,-2,9
O=C(CCCCCn1c(=O)[nH]c2ccccc2c1=O)NCCCN1CCN(c2ccccc2F)CC1,1,-2,-1,-3,-91*
Clc1ccc(-c2ccc(CNCc3ccccn3)o2)cc1,5,5,0,-5,-13
O=C(NC1CC(=O)N(c2cccc(F)c2)C1)C(=O)c1c[nH]c2ccccc12 (stereo not given),23,-7,2,-4,-16
COC(=O)CSc1nnc(-c2cnccn2)n1C,1,-1,0,0,3
COc1ccc(-c2noc(N3CCC(C(=O)NC(C)c4ccccc4)CC3)n2)cc1 (stereo not given),2,26,0,-15,-35*
COc1ccc(CN(CCc2ccccc2)Cc2ccccc2)cc1OC,6,-11,-1,-4,-18
Cc1ccc(C(=O)NCc2ccc(F)cc2)cc1NC1=NC2CS(=O)(=O)CC2S1 (stereo not given),2,0,0,-2,-2
CCCOC(=O)c1ccc(Oc2cn[nH]c2-c2ccc(OCC)cc2O)cc1,2,1,0,-3,-1
COc1ccc(/C=C2\SC(=S)N(CC3CCCO3)C2=O)cc1 (stereo not given),12,2,1,0,2
O=C(NCCCNc1ccc(C(F)(F)F)cc1[N+](=O)[O-])c1ccc(Cl)cc1,0,3,0,-3,11
COc1ccc(S(=O)(=O)N2CCN(Cc3ccccc3)CC2)cc1OC,7,35*,0,-4,-9
CCc1ccc(-n2nc(C)c3c(C(=O)N4CCN(c5ccccc5)CC4)cc(C)nc32)cc1,1,6,0,-1,-36*
COc1ccccc1NC(=O)Nc1ccc2c(c1)CCC2,2,1,-1,38*,-14
CCCCNS(=O)(=O)c1ccc(N2CCCCS2(=O)=O)cc1,6,-1,0,1,-11
CC(C)Nc1ccc(Nc2ccnc3cc4ccccc4cc23)cc1,3,-1,1,-6,-26
Cc1ccc2sc(N(CCCN(C)C)C(=O)CN3C(=O)c4ccccc4C3=O)nc2c1C,46*,2,2,-2,-24
CC(=O)N[C@@H](Cc1ccc(O)cc1)C(=O)N[C@H](C(=O)N[C@@H](C)C(=O)N[C@H](C#N)CC(=O)O)C(C)C,2,-9,0,-2,-17
CCn1c(SCc2ccc(Cl)cc2Cl)nc2nc3c(cc2c1=O)CCCC3,1,-5,0,1,-43*
Cc1ccc(CNCC(O)(c2ccccc2)c2ccc(Cl)cc2)cc1 (stereo not given),19,0,1,-4,18
SMILES,D1 agonist,TRHR PAM,TRHR agonist,D1 PAM,D1 antagonist
Cc1ccc(C(C)C)c(OCc2nn(CC(=O)c3ccc(OC(F)F)cc3)c3[n+]2CCCCC3)c1,91*,-6,-1,-6,-12
O=C(c1ccc2[nH]c(=O)c(=O)[nH]c2c1)N1CCc2ccccc21,0,-4,1,1,-10
COc1ccc(CN2CCN(c3cc(C)nc4c5c(C)cc(C)nc5nn34)CC2)cc1F,1,-1,-1,-3,-38*
O=C(Nc1ccc(-c2nc3ccccc3[nH]2)cc1)c1ccc(N2C(=O)CCC2=O)cc1,0,1,0,-3,-50*
Cc1ccc(CNC(=O)CN(C)S(=O)(=O)c2ccc3c(c2)n(C)c(=O)c(=O)n3C)cc1,1,2,-1,1,0
COc1ccc(CCNC(=O)c2ccc(Cl)c(S(=O)(=O)N3CCCCCC3)c2)cc1,12,2,1,-3,4
CCCCOc1ccc(C(=O)NCC2(c3ccccc3)CCOCC2)cc1,12,1,-1,-4,-40*
COc1ccc(NC(=S)Nc2cc(-c3ccccc3)[nH]n2)cc1Cl,2,-5,0,-3,-79*
O=C(Nc1ccc2c(c1)oc1ccccc12)c1cccnc1,3,-21,0,-12,-55*
COC(=O)Cc1c(C)c2cc3c(c(C)c2oc1=O)OCN(CCc1ccc(F)cc1)C3,7,3,2,1,7
CN1CCN(C2=Nc3cc(F)ccc3Cc3ccccc32)CC1,9,1,0,-3,-84*
COc1ccc(-c2c(C)nn3c(-c4ccccc4)cc(C)nc23)cc1OC,-1,36*,1,0,-8
CCOC(=O)Nc1ccc2nc(Sc3ccc(Cl)cc3)sc2c1,7,-7,0,-6,-34*
OCCNCc1cc(Br)ccc1OCc1ccc(Cl)cc1Cl,38*,2,0,-4,1
CC(=O)c1cccc(NC(=O)Nc2cc3c(cc2N2CCCC2)n(C)c(=O)n3C)c1,2,-4,1,-2,2
C#CCOCCOCCOCCNc1nc(N2CCN(C(=O)[C@H]([C@@H](C)CC)n3cc([C@@H](N)CO)nn3)CC2)nc(N2CCN(C(=O)[C@H](CCCCN)n3cc([C@@H](N)C(C)CC)nn3)CC2)n1 (stereo not given in full),-4,1,1,-4,7
COCCn1c(SC(C)C(=O)NCC2CCCO2)nc2sc3c(c2c1=O)CCC3 (stereo not given),1,6,-1,-1,0
Cc1cccc(NC(=O)CSc2nnc(C3CC3)n2CC2CCCO2)c1C (stereo not given),3,-7,0,-2,-1
C/C(N)=C(/C#N)C(=O)CSc1nnc(-c2ccc(OC(F)F)cc2)o1,4,0,0,-7,-37*
CSc1nc2ccc3nc(NC(=O)c4ccccc4)sc3c2s1,-1,37*,0,0,-3
